This passage reports inhibition results from ChEMBL document CHEMBL1961873, “Compounds: GSK PKIS; Assays: Nanosyn kinase panel” (2012).

Assay [1] deals with Serine/threonine-protein kinase pim-2 (Homo sapiens) (UniProt Q9P1W9). Conditions: at 1 µM.
Assay [2] has as its target Serine/threonine-protein kinase pim-3 (Homo sapiens) (UniProt Q86V86). Conditions: at 0.1 µM.
Assay [3] shares this target. Conditions: at 1 µM.
Assay [4] has as its target T1, MAP kinase-activated protein kinase 5 (Homo sapiens) (UniProt Q8IW41).
T1 sequence (whole entry): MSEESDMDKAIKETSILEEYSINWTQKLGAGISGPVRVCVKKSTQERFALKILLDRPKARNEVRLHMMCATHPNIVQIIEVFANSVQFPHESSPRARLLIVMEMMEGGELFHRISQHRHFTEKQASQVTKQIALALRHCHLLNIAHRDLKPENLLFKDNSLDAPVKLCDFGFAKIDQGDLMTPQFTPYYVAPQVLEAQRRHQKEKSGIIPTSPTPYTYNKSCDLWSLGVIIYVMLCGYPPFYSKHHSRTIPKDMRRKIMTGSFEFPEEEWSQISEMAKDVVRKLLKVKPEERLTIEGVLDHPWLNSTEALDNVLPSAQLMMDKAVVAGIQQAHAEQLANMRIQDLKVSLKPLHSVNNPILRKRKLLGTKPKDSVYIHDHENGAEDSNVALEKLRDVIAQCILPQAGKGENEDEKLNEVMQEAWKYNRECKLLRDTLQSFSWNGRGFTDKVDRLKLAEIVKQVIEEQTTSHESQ
Conditions: at 0.1 µM.

Assay [5] has as its target T1, MAP kinase-activated protein kinase 5 (Homo sapiens). Conditions: at 1 µM.
Assay [6] has as its target Serine/threonine-protein kinase SIK1 (Homo sapiens) (UniProt P57059). Conditions: at 0.1 µM.
Assay [7] shares this target. Conditions: at 1 µM.
Assay [8] concerns the target Serine/threonine-protein kinase SIK2 (Homo sapiens) (UniProt Q9H0K1). Conditions: at 0.1 µM.
Assay [9] shares this target. Conditions: at 1 µM.
Assay [10] addresses T2, Serine/threonine-protein kinase TBK1 (Homo sapiens) (UniProt Q9UHD2).
T2 sequence (whole entry): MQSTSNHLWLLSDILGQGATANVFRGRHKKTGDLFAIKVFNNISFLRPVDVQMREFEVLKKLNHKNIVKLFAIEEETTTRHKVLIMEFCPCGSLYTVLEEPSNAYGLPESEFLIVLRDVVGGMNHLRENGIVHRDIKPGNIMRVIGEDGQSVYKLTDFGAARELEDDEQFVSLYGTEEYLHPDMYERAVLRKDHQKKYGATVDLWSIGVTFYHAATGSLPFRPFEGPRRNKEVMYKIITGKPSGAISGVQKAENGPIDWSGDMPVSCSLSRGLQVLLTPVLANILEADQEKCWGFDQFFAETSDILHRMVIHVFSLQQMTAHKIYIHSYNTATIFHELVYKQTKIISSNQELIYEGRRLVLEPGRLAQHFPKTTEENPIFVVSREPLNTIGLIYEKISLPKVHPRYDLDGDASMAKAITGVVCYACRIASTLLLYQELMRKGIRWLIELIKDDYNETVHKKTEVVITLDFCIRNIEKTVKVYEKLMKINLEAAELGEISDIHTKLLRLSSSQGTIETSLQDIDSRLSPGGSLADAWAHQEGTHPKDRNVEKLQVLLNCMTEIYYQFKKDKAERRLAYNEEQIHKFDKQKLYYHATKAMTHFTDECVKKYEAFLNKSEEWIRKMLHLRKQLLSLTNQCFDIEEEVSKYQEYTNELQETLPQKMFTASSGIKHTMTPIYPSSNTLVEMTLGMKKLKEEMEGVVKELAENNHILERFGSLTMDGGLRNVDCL
Conditions: at 0.1 µM.

Broadly, the inhibition is the drop in the measured response relative to a control, in per cent.

Serine/threonine-protein kinase pim-2 (Homo sapiens), sequence (Q9P1W9 whole entry, looked up): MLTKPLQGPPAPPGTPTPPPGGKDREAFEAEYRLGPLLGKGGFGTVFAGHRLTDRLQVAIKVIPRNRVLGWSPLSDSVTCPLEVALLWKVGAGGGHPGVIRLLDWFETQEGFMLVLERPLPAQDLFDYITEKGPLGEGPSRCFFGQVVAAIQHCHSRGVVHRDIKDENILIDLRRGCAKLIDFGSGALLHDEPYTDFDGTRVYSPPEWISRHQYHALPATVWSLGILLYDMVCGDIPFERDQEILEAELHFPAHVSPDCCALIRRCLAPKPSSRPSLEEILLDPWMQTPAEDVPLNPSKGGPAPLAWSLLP
Serine/threonine-protein kinase SIK1 (Homo sapiens), sequence (P57059 whole entry): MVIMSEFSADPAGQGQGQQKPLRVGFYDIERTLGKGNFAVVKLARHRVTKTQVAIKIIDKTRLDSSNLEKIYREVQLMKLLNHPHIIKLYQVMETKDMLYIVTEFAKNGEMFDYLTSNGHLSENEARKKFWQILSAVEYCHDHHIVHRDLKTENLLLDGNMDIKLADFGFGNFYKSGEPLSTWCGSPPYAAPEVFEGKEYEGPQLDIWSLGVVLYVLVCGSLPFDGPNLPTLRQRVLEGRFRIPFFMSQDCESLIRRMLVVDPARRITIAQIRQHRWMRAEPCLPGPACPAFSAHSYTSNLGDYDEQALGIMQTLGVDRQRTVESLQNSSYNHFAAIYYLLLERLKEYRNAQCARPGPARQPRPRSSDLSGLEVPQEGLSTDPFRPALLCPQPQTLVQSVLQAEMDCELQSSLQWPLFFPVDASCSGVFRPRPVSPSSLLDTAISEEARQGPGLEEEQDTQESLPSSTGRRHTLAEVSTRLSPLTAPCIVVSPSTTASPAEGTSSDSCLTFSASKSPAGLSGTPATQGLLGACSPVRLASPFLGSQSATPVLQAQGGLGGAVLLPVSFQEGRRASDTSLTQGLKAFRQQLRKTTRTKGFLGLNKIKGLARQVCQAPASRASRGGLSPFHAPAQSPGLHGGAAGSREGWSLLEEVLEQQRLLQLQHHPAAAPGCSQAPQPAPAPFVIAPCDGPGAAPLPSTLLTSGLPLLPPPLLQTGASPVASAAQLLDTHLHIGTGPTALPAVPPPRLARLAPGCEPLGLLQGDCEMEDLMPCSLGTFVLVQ
Serine/threonine-protein kinase SIK2 (Homo sapiens), sequence (Q9H0K1 whole entry, looked up): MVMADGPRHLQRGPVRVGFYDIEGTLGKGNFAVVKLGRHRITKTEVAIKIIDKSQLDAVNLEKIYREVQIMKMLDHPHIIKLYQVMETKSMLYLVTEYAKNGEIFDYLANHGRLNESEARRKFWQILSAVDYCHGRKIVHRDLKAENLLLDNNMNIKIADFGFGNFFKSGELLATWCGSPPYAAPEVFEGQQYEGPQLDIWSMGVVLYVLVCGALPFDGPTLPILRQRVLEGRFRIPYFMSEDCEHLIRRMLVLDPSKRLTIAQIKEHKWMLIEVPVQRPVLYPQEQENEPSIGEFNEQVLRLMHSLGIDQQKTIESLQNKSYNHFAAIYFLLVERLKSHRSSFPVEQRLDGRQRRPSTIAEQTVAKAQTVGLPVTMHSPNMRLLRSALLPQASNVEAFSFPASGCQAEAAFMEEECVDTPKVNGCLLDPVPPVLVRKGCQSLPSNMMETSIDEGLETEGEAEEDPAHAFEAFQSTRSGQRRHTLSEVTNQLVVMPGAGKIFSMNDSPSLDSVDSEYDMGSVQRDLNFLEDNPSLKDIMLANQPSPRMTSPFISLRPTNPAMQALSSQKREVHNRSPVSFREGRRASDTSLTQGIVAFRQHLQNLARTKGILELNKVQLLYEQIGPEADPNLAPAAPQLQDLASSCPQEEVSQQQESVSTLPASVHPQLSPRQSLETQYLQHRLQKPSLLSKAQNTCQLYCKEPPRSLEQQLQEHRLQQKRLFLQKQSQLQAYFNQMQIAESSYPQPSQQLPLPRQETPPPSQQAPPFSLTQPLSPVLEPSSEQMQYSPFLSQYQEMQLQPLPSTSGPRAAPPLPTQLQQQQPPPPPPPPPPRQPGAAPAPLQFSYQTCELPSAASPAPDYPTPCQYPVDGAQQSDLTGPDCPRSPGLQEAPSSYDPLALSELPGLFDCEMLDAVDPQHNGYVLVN

For the compound `NS(=O)(=O)c1ccc(-c2ccc3c(NC(=O)C4CC4)n[nH]c3c2)cc1`, the inhibition is 0.28% in [1]; -0.26% in [2]; -1.81% in assay [3]; 0.51% in assay [4]; 0.89% in assay [5]; 5.15% in assay [6]. The inhibition was determined as 3.27% in assay [7], 1.79% in [8], 8.87% in assay [9] and 5.3% in assay [10].

Turning to `COc1cc2c(cc1Nc1nc(Nc3ccsc3C(N)=O)c3cc[nH]c3n1)N(C(=O)CN(C)C)CCC2`, the inhibition in assay [1] was 3.29%; in assay [2], 6.22%; in [3], 38.3%; in [4], 1.1%; in [5], 1.23%; in assay [6], -0.68%. For the same compound, the inhibition in assay [7] was -0.04%; in [8] it was -2.92%; in assay [9] it was 5.93%; in [10] it was 9.46%.

On to `CCn1c(-c2nonc2N)nc2c(C#CC(C)(C)O)nc(O[C@@H](CN)c3ccccc3)cc21`, for which the inhibition is 20.6% in assay [1]; 4.66% in assay [2]; 39% in [3]; -0.85% in [4]; -1.11% in assay [5]; -0.97% in [6]. In addition, the inhibition was 8.3% in assay [7], -0.81% in [8], 14.8% in [9] and 20.9% in assay [10].

As to `Cc1cc(-c2ccco2)cc(C)c1/C=C/c1cncc(-c2nn[nH]n2)c1`, the inhibition in [1] was 1.49%; in [2], 0.12%; in assay [3], 1.83%; in assay [4], 0.41%; in assay [5] it was 0.28%; in [6], -0.49%. Besides, the inhibition is 6.77% in [7], -2.65% in assay [8], 0.13% in assay [9] and 0.36% in [10].

`NC(=O)c1sc(-n2cnc3cc(C(F)(F)F)ccc32)cc1OCc1ccccc1Br`: the inhibition in [1] was 1.16%; in assay [2], 1.55%; in assay [3], 2.84%; in assay [4] it was 0.86%; in assay [5] it was 0.76%; in [6], 6.45%. Besides, the inhibition in assay [7] was 1.7%; in assay [8] it was -0.18%; in [9], 3.79%; in [10], 0.98%.

On to `Fc1ccc(-c2ncn(C3CCNCC3)c2-c2ccnc(Oc3ccccc3)n2)cc1`, for which the inhibition is -3.69% in [1]; -0.25% in [2]; -0.02% in assay [3]; 0.89% in [4]; 1.1% in assay [5]; 2.14% in assay [6]. The inhibition was 8.86% in assay [7], -0.18% in [8], 7.64% in assay [9] and 0.83% in [10].

On to `NS(=O)(=O)c1ccc(N/C=C2\C(=O)Nc3ccc4ncsc4c32)cc1`, for which the inhibition was determined as 1.21% in [1]; 0.54% in assay [2]; 4.12% in assay [3]; 2.27% in [4]; 7.16% in assay [5]; 2.12% in [6]. The inhibition in assay [7] came out at 21%; in assay [8], 9%; in assay [9], 25.8%; in assay [10], 10.7%.

On to `COc1cc(C=NNc2ncnc3c2cnn3Cc2ccccc2)ccc1O`, for which the inhibition in assay [1] is 4.62%; in assay [2] it was 1.07%; in assay [3], 5.08%; in [4], -1.78%; in assay [5] it was -1.84%; in assay [7] it was -3.99%. Moreover, the inhibition was -6% in assay [8] and 0.04% in [10].

For `COc1cccc(COc2cc(-n3cnc4ccccc43)sc2C(N)=O)c1`, the inhibition in assay [1] was 1.31%; in [2] it was 0.12%; in [3] it was 0.33%; in [4] it was 0.16%; in assay [5], -0.81%; in assay [6] it was -0.86%. Moreover, the inhibition in assay [7] is 3.4%; in assay [8], -0.88%; in assay [9] it was -4.75%; in [10], -1.18%.

For the compound `Nc1nonc1-c1nc2cnccc2n1C1CCCCC1`, the inhibition in assay [1] was 37.5%; in assay [2], 11.4%; in [3] it was 56.9%; in [4] it was -0.83%; in assay [5], -1.13%; in assay [6], -4.72%. Besides, the inhibition is -3.76% in assay [7], -6.25% in assay [8], 9.23% in assay [9] and 3.95% in assay [10].

Consider `CCn1c(-c2nonc2N)nc2c(C#CC(C)(C)O)ncc(OC[C@@H]3CCCN3)c21`, for which the inhibition in assay [1] worked out at 7.09%; in assay [2], 1.81%; in assay [3] it was 10.1%; in [4] it was 0.11%; in assay [5], 0.32%; in assay [6] it was 1.03%. Moreover, the inhibition in [7] is 4.19%; in assay [8], -4.09%; in assay [9] it was 6.59%; in assay [10], 5.1%.

For the compound `CCn1c(-c2nonc2N)nc2c(C#CCN)ncc(OCCCN)c21`, the inhibition in [1] is 5.54%; in [2] it was 9.18%; in assay [3], 33%; in assay [4] it was -1.32%; in [5], 1.09%; in assay [6], -4.16%. Besides, the inhibition in [7] was -7.22%; in assay [8] it was -2.87%; in [9] it was -1.04%; in assay [10] it was -0.18%.

Turning to `COc1cccc(-n2ncc3c(N/N=C/c4ccncc4)ncnc32)c1`, the inhibition in assay [1] is 1.69%; in assay [2], 0.83%; in assay [3] it was 4.38%; in assay [4], 1.56%; in [5], 3.04%; in [6] it was 4.22%. Also, the inhibition in assay [7] is 27.9%; in assay [8], 15.4%; in [9] it was 54%; in [10] it was 3.12%.

`CCn1c(-c2nonc2N)nc2c(C#CC(C)(C)O)ncc(OCC3CCNCC3)c21`: the inhibition in assay [1] amounted to 3.34%; in assay [2] it was 3.02%; in assay [3], 21%; in [4], 1.57%; in assay [5], 2.94%; in assay [6] it was 4.3%. The inhibition in assay [7] is 18%; in assay [8], 3.58%; in [9] it was 18.4%; in assay [10], 5.26%.
